Experiments:
Assay in all cases: DAPPL (digital affinity profiling via proximity ligation, sequencing); 10 mM Tris-HCl pH 7.5, 50 mM NaCl, 1 mM DTT, 4% glycerol, room temperature, 30 min; GST-TFs on glutathione beads, 16-mer random dsDNA library, 0.1% formaldehyde crosslink after washing; high values mean tight binding
Details in all cases: protein: recombinant; tags: N-terminal GST; dsDNA, one strand shown
[1] = molecular target: T1, FLI1 (Homo sapiens, UniProt Q01543 1-452)
T1 sequence: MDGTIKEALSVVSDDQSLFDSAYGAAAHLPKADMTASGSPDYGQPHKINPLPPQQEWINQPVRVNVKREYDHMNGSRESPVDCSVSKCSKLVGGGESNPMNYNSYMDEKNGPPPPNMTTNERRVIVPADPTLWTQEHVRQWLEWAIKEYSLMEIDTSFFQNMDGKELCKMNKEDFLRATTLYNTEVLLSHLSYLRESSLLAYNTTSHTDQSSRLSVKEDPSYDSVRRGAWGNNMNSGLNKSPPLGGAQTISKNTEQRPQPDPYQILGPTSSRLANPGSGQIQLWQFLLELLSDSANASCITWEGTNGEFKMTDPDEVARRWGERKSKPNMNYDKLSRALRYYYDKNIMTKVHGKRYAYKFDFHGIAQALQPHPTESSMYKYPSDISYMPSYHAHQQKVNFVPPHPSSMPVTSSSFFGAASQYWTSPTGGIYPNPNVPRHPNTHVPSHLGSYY
Method in brief: (§1)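 Binding signal is each hexamer's read frequency for a factor divided by its frequency in the tag-only sample. The factors were GST-fused human transcription factors from yeast, captured on glutathione beads, DNA-barcoded and pooled with that sample. Pools were incubated with 200 nmole of a random double-stranded 16-mer DNA library in Tris/NaCl/DTT/glycerol buffer at room temperature for 30 min, then washed, crosslinked with 0.1% formaldehyde, proximity-ligated with BsaI/T4 ligase (1 h, 37 °C), PCR-amplified and sequenced on an Illumina NextSeq500.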

[2] = molecular target: T2, ELK1 (Homo sapiens, UniProt P19419 1-428)
T2 sequence: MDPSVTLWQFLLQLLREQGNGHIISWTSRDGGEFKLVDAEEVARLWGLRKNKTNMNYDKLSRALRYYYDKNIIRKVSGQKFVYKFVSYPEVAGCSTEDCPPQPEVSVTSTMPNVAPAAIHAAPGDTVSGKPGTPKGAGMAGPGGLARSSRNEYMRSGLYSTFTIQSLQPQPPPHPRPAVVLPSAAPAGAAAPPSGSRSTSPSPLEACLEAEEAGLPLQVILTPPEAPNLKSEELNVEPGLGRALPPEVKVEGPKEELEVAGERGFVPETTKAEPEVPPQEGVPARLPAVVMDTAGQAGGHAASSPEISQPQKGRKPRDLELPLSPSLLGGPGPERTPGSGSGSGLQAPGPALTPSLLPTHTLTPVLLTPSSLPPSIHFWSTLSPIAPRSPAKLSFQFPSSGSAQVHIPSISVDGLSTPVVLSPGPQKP
Method in brief: as §1

[3] = molecular target: T3, GABPA (Homo sapiens, UniProt Q06546 1-454)
T3 sequence: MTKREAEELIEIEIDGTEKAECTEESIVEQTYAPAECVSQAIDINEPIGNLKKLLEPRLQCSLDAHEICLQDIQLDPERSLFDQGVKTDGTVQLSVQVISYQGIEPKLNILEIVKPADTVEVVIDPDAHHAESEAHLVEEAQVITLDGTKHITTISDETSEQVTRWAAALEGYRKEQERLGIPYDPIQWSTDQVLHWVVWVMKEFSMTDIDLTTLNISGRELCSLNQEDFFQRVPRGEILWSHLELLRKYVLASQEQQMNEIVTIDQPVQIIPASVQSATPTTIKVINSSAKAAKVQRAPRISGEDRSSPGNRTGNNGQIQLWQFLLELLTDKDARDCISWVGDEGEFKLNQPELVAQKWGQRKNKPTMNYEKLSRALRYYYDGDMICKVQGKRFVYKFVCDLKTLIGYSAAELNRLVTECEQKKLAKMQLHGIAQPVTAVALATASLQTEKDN
Method in brief: as §1

[4] = molecular target: T4, ERG (Homo sapiens, UniProt P11308 1-479)
T4 sequence: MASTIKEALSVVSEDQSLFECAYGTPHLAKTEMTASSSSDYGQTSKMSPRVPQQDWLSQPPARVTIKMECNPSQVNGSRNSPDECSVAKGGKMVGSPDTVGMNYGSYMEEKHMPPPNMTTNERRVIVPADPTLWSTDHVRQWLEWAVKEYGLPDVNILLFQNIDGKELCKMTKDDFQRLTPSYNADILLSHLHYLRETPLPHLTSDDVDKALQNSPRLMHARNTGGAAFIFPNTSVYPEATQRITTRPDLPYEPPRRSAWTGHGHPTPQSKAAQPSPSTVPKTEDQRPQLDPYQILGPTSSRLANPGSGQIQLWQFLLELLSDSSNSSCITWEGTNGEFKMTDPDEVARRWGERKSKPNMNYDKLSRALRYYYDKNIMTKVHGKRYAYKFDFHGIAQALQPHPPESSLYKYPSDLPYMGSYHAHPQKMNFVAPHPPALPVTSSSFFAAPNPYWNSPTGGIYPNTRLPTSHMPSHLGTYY
Method in brief: as §1

[5] = molecular target: ELF1 (Homo sapiens, UniProt P32519 1-619)
Chain of ELF1 (P32519 whole entry): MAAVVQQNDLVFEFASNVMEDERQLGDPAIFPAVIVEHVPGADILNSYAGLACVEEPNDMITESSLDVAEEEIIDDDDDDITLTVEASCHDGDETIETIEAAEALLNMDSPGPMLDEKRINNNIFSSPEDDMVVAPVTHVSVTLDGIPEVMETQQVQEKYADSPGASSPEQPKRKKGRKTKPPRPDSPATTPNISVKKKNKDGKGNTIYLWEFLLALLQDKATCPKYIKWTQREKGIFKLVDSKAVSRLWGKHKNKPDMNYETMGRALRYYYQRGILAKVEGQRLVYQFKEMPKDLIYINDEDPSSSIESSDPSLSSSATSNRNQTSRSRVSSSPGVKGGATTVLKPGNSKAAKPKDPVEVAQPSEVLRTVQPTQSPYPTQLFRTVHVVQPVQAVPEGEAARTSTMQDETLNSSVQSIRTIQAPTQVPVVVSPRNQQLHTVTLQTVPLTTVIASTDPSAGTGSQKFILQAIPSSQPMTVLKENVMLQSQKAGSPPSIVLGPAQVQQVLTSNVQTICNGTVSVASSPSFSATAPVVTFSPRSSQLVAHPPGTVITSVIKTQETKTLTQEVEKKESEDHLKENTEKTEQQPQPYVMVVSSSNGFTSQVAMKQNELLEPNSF
Method in brief: as §1

[6] = molecular target: T5, EHF (Homo sapiens, UniProt Q9NZC4 1-300)
T5 sequence: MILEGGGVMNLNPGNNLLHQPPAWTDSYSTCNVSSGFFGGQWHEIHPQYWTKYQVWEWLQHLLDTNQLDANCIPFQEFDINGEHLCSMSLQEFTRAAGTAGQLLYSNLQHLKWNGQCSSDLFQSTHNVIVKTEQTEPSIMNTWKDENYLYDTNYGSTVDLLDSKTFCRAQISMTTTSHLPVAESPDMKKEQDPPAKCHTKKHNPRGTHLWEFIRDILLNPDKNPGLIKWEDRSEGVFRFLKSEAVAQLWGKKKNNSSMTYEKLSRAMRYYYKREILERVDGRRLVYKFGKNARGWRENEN
Method in brief: as §1

[7] = molecular target: SPI1 (Homo sapiens, UniProt P17947 1-270)
Method in brief: as §1

[8] = molecular target: SPIB (Homo sapiens, UniProt Q01892 1-262)
Chain of SPIB (Q01892 whole entry): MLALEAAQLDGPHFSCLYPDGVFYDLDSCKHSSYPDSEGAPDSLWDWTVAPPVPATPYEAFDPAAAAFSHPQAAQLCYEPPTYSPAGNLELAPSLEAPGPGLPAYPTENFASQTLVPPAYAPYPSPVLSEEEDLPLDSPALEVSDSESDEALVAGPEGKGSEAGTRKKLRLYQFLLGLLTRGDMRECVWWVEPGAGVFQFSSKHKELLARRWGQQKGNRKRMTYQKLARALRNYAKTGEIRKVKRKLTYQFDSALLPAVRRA
Method in brief: as §1

[9] = molecular target: T6, FEV (Homo sapiens, UniProt Q99581 1-238)
T6 sequence: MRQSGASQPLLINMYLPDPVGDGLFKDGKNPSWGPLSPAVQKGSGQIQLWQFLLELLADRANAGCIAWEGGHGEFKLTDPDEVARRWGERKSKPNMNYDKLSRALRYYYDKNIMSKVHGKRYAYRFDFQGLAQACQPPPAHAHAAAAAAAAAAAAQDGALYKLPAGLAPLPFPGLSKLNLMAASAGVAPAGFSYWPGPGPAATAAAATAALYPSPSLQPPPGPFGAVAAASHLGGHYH
Method in brief: as §1

[10] = molecular target: ETV5 (Homo sapiens, UniProt P41161 1-510)
Chain of ETV5 (P41161 whole entry): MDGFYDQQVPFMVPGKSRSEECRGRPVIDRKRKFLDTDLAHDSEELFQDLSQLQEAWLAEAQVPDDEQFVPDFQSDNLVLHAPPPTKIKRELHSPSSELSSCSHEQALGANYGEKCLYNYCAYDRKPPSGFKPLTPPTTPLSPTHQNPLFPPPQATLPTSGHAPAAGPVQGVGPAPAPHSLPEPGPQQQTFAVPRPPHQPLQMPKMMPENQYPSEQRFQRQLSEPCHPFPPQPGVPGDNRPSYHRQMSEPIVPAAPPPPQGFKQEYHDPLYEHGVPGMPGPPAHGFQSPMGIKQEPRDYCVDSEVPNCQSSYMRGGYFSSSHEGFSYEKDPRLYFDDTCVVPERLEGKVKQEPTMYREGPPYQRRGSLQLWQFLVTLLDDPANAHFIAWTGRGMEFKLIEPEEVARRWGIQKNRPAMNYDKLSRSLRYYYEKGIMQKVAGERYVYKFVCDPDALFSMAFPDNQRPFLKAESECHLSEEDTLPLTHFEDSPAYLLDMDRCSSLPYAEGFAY
Method in brief: as §1

[11] = molecular target: ELF4 (Homo sapiens, UniProt Q99607 1-663)
Chain of ELF4 (Q99607 whole entry): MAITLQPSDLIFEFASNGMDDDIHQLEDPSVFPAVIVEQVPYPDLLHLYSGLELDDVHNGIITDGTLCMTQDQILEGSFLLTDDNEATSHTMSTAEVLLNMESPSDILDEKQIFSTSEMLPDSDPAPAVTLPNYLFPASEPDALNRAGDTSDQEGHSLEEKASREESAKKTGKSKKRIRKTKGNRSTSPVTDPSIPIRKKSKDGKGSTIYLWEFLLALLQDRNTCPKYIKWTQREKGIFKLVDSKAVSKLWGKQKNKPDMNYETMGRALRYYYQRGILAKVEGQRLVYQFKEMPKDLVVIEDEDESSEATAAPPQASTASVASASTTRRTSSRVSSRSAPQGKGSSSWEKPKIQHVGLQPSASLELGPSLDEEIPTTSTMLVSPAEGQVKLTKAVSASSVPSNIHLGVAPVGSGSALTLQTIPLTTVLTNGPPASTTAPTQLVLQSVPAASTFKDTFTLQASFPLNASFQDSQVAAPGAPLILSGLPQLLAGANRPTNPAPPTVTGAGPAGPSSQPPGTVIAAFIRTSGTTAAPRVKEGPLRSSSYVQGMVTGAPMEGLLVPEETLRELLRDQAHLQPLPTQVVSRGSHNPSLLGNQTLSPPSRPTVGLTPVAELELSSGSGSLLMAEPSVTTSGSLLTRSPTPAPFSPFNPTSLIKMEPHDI
Method in brief: as §1

[12] = molecular target: T7, ETV2 (Homo sapiens, UniProt O00321 1-342)
T7 sequence: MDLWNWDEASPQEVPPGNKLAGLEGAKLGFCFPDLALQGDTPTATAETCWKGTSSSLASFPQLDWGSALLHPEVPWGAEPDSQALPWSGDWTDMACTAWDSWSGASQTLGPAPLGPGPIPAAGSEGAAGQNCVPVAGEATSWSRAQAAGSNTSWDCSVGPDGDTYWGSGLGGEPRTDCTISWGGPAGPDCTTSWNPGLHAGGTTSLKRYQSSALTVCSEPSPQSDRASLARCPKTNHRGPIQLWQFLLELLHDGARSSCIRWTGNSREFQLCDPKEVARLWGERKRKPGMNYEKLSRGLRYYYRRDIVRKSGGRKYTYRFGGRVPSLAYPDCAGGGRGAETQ
Method in brief: as §1

[13] = molecular target: T8, ELF3 (Homo sapiens, UniProt P78545 1-371)
T8 sequence: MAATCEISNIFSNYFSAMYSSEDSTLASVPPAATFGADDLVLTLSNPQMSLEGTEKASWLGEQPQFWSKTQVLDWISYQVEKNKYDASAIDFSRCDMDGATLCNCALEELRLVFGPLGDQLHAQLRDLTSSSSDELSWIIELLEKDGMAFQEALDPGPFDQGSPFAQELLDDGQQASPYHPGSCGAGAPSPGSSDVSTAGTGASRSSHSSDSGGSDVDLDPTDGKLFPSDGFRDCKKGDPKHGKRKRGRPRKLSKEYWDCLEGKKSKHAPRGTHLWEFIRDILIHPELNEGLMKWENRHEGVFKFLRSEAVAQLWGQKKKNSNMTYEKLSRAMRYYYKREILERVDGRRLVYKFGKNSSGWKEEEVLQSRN
Method in brief: as §1

[14] = molecular target: ETV1 (Homo sapiens, UniProt P50549 1-477)
Chain of ETV1 (P50549 whole entry): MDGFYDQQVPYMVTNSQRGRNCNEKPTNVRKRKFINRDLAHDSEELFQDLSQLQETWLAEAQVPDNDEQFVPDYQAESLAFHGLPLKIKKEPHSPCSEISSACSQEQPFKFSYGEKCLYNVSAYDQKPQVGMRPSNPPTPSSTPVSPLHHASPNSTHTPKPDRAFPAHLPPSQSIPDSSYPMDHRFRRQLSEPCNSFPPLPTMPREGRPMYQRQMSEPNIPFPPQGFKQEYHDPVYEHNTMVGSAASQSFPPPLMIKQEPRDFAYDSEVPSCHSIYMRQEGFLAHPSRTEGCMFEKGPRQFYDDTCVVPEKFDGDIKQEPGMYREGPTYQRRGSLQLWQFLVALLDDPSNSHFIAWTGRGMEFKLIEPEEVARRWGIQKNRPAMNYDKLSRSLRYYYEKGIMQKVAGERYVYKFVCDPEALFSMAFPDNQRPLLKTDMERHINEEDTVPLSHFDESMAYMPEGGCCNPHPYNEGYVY
Method in brief: as §1

[15] = molecular target: T9, ERF (Homo sapiens, UniProt P50548 1-548)
T9 sequence: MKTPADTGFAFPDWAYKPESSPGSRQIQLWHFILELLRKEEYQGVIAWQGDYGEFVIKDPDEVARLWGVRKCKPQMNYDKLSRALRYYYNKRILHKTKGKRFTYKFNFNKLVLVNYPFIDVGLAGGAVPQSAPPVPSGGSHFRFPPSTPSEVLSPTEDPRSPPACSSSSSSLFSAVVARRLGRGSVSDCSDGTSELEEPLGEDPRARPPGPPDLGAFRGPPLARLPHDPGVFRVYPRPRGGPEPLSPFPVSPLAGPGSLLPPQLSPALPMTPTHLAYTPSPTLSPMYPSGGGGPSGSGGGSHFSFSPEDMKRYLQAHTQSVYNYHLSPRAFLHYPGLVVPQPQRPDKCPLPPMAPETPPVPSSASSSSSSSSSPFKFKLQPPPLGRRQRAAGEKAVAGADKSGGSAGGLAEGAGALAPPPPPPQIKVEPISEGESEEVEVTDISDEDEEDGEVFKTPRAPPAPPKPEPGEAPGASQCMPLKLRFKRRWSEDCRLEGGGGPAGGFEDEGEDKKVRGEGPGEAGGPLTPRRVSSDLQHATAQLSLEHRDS
Method in brief: as §1

[16] = molecular target: T10, ETV3L (Homo sapiens, UniProt Q6ZN32 1-361)
T10 sequence: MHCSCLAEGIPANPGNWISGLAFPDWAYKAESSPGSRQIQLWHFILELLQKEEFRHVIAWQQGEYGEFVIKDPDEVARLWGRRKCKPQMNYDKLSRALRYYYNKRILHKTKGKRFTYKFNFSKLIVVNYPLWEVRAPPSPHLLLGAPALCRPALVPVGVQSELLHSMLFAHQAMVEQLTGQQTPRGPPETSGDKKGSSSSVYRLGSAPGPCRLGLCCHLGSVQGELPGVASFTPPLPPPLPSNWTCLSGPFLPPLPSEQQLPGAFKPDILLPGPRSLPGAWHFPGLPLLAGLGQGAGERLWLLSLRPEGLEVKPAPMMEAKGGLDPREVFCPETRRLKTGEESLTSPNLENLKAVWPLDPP
Method in brief: as §1

[17] = molecular target: T11, ETS2 (Homo sapiens, UniProt P15036 1-469)
T11 sequence: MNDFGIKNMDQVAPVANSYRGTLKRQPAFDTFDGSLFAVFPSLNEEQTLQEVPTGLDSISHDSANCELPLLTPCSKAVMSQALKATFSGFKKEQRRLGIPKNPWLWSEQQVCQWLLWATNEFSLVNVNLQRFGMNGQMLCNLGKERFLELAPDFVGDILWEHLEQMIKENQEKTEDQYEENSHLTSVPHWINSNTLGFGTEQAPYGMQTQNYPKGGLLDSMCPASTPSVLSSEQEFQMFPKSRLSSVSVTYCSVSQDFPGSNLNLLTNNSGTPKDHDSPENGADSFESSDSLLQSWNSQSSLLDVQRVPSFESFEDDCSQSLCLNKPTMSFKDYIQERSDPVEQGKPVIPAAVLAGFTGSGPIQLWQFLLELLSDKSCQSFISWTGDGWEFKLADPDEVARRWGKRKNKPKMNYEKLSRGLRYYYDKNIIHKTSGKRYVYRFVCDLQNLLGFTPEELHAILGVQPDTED
Method in brief: as §1

[18] = molecular target: T12, ETV7 (Homo sapiens, UniProt Q9Y603 1-341)
T12 sequence: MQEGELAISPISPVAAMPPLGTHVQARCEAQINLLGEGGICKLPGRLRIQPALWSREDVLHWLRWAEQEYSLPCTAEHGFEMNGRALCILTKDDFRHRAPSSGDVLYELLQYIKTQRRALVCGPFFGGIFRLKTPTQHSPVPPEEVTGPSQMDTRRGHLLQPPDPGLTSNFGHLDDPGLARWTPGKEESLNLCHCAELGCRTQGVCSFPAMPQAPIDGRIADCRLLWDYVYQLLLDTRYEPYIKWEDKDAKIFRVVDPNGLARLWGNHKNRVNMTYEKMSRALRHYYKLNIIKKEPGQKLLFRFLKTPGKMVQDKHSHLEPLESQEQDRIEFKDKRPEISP
Method in brief: as §1

[19] = molecular target: T13, ETV3 (Homo sapiens, UniProt P41162-2 1-143)
T13 sequence: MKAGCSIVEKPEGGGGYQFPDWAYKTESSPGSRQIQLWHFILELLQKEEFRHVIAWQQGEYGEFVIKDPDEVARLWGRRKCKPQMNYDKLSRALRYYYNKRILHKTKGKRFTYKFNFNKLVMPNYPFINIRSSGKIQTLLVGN
Method in brief: as §1

[20] = molecular target: ETV6 (Homo sapiens, UniProt P41212 1-452)
Chain of ETV6 (P41212 whole entry): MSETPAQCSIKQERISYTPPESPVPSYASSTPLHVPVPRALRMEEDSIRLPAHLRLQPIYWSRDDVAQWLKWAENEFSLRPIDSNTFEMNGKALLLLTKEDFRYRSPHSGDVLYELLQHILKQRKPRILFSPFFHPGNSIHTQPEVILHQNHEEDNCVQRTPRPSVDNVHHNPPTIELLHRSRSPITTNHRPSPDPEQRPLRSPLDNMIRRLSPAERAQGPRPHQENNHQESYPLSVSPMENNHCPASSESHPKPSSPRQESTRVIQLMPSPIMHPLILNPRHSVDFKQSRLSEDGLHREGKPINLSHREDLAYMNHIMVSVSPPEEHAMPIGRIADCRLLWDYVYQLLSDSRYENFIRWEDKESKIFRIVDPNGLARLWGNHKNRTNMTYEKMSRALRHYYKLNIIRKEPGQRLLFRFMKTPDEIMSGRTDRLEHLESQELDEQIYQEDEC
Method in brief: as §1

CATGAC
binding signal [1]: 1.23 fold enrichment (6-mer frequency, TF over GST control)
binding signal [2]: 1.18 fold enrichment (6-mer frequency, TF over GST control)
binding signal [3]: 1.34 fold enrichment (6-mer frequency, TF over GST control)
binding signal [4]: 1.14 fold enrichment (6-mer frequency, TF over GST control)
binding signal [5]: 1.18 fold enrichment (6-mer frequency, TF over GST control)
binding signal [6]: 1.25 fold enrichment (6-mer frequency, TF over GST control)
binding signal [7]: 1.28 fold enrichment (6-mer frequency, TF over GST control)
binding signal [8]: 1.16 fold enrichment (6-mer frequency, TF over GST control)
binding signal [9]: 1.17 fold enrichment (6-mer frequency, TF over GST control)
binding signal [10]: 1.24 fold enrichment (6-mer frequency, TF over GST control)
binding signal [11]: 1.28 fold enrichment (6-mer frequency, TF over GST control)
binding signal [12]: 1.3 fold enrichment (6-mer frequency, TF over GST control)
binding signal [13]: 1.15 fold enrichment (6-mer frequency, TF over GST control)
binding signal [14]: 1.13 fold enrichment (6-mer frequency, TF over GST control)
binding signal [15]: 1.18 fold enrichment (6-mer frequency, TF over GST control)
binding signal [16]: 1.13 fold enrichment (6-mer frequency, TF over GST control)
binding signal [17]: 1.2 fold enrichment (6-mer frequency, TF over GST control)
binding signal [18]: 1.11 fold enrichment (6-mer frequency, TF over GST control)
binding signal [19]: 1.13 fold enrichment (6-mer frequency, TF over GST control)
binding signal [20]: 1.18 fold enrichment (6-mer frequency, TF over GST control)

Source: publication PMC7862700, “An all-to-all approach to the identification of sequence-specific readers for epigenetic DNA modifications on cytosine”
